Records with an inconclusive call do not appear. Active and inactive are the calls of the source. Unless noted, calls follow the shape of the dose curve; as a rule, active = well fitted cell-killing curve with a large enough effect in the repeat runs; inconclusive = weak or mixed curves; inactive = flat fitted curve, though single readings scatter.
% is scaled to controls: 0 for no effect and ±100 for the full control effect.

The first experiment can be described thus: qHTS assay to identify small molecule agonists of the progesterone receptor (PR) signaling pathway - cell viability counter screen (AID 1346799; calls by dose curve; also: nearly all actives have a fitted effect of over 45% in size). Conditions: PR-UAS-bla HEK293T viability, CellTiter-Glo luminescence, 16 h; series mostly up to 92.4 µM. The essentials:
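HEK293T PR-UAS-bla, 3,000 cells/well, 2% charcoal-stripped FBS; 6 h settle, compound 16 h at 37C/5% CO2; LiveBLAzer 2 h RT, then CellTiter-Glo 30 min RT, luminescence read.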
On to `COCCc1ccccn1`, for which the outcome was inactive.
Still for that read-out and setting: the entry for `COC(=O)CCCCC(CCSS/C(CCO)=C(\C)N(C=O)Cc1cnc(C)nc1N)SC(C)=O` (centres undefined) is “inactive”; for `CC12CCC(C1)C(C)(C)C2O` (centres undefined) it is “inactive”; for `COc1cc(/C=C/C(N)=O)cc(OC)c1OC` it is “inactive”.
With `CCOc1cccc(N)c1`, the outcome was inactive.
On the same count and under the same terms, the entry for `CCOC(=O)CC1(C)OCC(C)O1` (centres undefined) is “inactive”.
Still for that read-out and setting: the entry for `Cc1cc(C)c(C(=O)O)c(C)c1` is “inactive”.
Still for that read-out and setting: the entry for `CCCSSCCC` is “inactive”; for `CC(=O)OC1CCCCC1C(C)(C)C` (centres undefined) it is “inactive”; for `Fc1ccccc1` it is “inactive”.
For the compound `CC1=C(O)C(=O)C(C)O1` (centres undefined), the compound was classed as inactive.
The same measure, in the same setting: the entry for `C/C(CC(C)C)=N\O` is “inactive”; for `O=C(Cn1ccnc1[N+](=O)[O-])NCc1ccccc1` it is “inactive”.
The same measure, in the same setting: the entry for `CC1(C)Oc2ccc(C#N)cc2[C@@H](N2CCCC2=O)[C@@H]1O` is “inactive”.
For the compound `[O]=[Mo](=[O])=[O]`, the activity change, negative = cytotoxicity is 7.88% [at 19 µM] (inactive).
Regarding `CCCCOCC(C)O` (centres undefined), the compound was called inactive.
On the same count and under the same terms, the entry for `CCC(C)C(=O)OCCc1ccccc1` (centres undefined) is “inactive”; for `COC(C)(OC)OC` it is “inactive”.

The next experiment can be described thus: qHTS assay to identify small molecule antagonists of the TGF-beta/Smad signaling pathway - cell viability counter screen (AID 1346824). Also: nearly all actives have a fitted effect of over 50% in size. As to conditions: SBE-bla HEK293T viability, CellTiter-Glo luminescence; series mostly up to 76.8 µM. The essentials:
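Cytotoxicity counter-screen run in the same wells as the beta-lactamase Smad reporter read: CellTiter-Glo luminescence after 30 min at room temperature. HEK 293T SBE-bla cells had 5 hr compound exposure at 37 C with TGF-beta1 (0.25 ng/mL stock).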
Consider `OC1OCCOC1O` (centres undefined), for which the outcome was inactive.
Same read-out and setting: the entry for `CC(C)(CO)C(O)C(=O)NCCCO` (centres undefined) is “inactive”.
With `CCC(C)C(C)=O` (centres undefined), the compound was called inactive.
As to `Cc1ccccc1C(N)=O`, the call was inactive.
The same measure, in the same setting: the entry for `CCCc1ccc(O)cc1` is “inactive”; for `CCc1occc(=O)c1O` it is “inactive”.
As for `CC1(C)CC(OC(=O)CCCCCCCCC(=O)OC2CC(C)(C)NC(C)(C)C2)CC(C)(C)N1`, the viability change, negative = cytotoxic was -1.01% [at 15.8 µM] (inactive).
On to `CC1CC(=O)CC(C)(C)C1` (centres undefined), for which the outcome was inactive.
As for `CCCCOC(=O)C(C)O` (centres undefined), the result was inactive.
Same read-out and setting: the entry for `CC1CCc2c(N3CCC(O)CC3)c(F)cc3c(=O)c(C(=O)O)cn1c23` (centres undefined) is “inactive”; for `COP(=O)(O)OP(=O)(O)OC` it is “inactive”.
The same measure, in the same setting: the entry for `CCCC(=O)Nc1ccc(OCC(O)CNC(C)C)c(C(C)=O)c1` (centres undefined) is “inactive”; for `CC(C)Nc1ccccc1` it is “inactive”.
On the same count and under the same terms, the entry for `C=CC/C=C/C` is “inactive”; for `COc1ccc2c(c1)c1c3n2CCN(C)C3=NCC1` it is “inactive”; for `CN(C)CCOC(=O)C(c1ccccc1)C1(O)CCCC1` (centres undefined) it is “inactive”.
As to `COC(=O)c1cc(Cl)cc(Cl)c1`, the compound was classed as inactive.
Still for that read-out and setting: the entry for `CC1(C)[C@H]2CC[C@](C)(C2)[C@H]1O` is “inactive”; for `COCCc1ccccn1` it is “inactive”; for `COC(=O)CCCCC(CCSS/C(CCO)=C(\C)N(C=O)Cc1cnc(C)nc1N)SC(C)=O` (centres undefined) it is “inactive”.
Turning to `CC12CCC(C1)C(C)(C)C2O` (centres undefined), the result was inactive.
Same read-out and setting: the entry for `COc1cc(/C=C/C(N)=O)cc(OC)c1OC` is “inactive”; for `CCOc1cccc(N)c1` it is “inactive”; for `CCOC(=O)CC1(C)OCC(C)O1` (centres undefined) it is “inactive”.
For `Cc1cc(C)c(C(=O)O)c(C)c1`, the outcome was inactive.
For `CCCSSCCC`, the compound was classed as inactive.
For the compound `CC(=O)OC1CCCCC1C(C)(C)C` (centres undefined), the call was inactive.
Take `Fc1ccccc1`: the compound was classed as inactive.
Still for that read-out and setting: the entry for `CC1=C(O)C(=O)C(C)O1` (centres undefined) is “inactive”; for `C/C(CC(C)C)=N\O` it is “inactive”; for `O=C(Cn1ccnc1[N+](=O)[O-])NCc1ccccc1` it is “inactive”.
On to `CC1(C)Oc2ccc(C#N)cc2[C@@H](N2CCCC2=O)[C@@H]1O`, for which the compound was classed as inactive.
Turning to `[O]=[Mo](=[O])=[O]`, the viability change, negative = cytotoxic was 0.506% [at 15.8 µM] (inactive).
Regarding `CCCCOCC(C)O` (centres undefined), the outcome was inactive.
Take `CCC(C)C(=O)OCCc1ccccc1` (centres undefined): the result was inactive.
`COC(C)(OC)OC`: the outcome was inactive.

The record behind these values is PubChem BioAssay (Tox21).
